Assay outcomes as filed in PubChem BioAssay.
A selection: hits, their analogues and other compounds. The true share with any hit is near 5.6%.
PfG6PD inh: PfG6PD (Plasmodium falciparum) enzyme inhibition. PfGluPho enzyme, NADPH resazurin-diaphorase fluorescence. inhibition, % at 20 µM. 0.78% of 350,000 active;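 active = inhibition reaching at least a set limit at 20 µM in the primary screen, cut at about 59% in these data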;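 note: 0% = DMSO wells with substrate and 100% = DMSO wells lacking glucose-6-phosphate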
PHOSPHO1 inh: blocks human PHOSPHO1 phosphatase activity | Q8TCT1 | inhibition, % at 13.3 µM | recombinant PHOSPHO1, absorbance phosphatase assay | 1.1% of 290,000 active; in the data active = inhibition above about 60%
Target sequence (Q8TCT1 whole entry, looked up): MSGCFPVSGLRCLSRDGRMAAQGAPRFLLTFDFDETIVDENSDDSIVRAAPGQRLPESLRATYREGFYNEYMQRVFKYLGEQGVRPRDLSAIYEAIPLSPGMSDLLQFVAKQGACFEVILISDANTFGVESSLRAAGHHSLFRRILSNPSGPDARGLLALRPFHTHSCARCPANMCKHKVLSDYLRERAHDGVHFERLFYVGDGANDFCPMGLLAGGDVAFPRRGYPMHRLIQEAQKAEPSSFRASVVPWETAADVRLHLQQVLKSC
PfM18AAP inh: blocks P. falciparum M18 aspartyl aminopeptidase; AID 1822; recombinant PfM18AAP, H-Glu-NHMec fluorogenic cleavage; inhibition, % at 7.35 µM; 1.2% of 290,000 active;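 active = inhibition above the campaign mean inhibition over all tested compounds plus 3 SD, cut at about 28% in these data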;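 note: 0% = plate median of test compound wells and 100% = 2 mM ZnCl2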
ALR H2O2 inh: human ALR oxidase inhibition via reduced H2O2. P55789. purified ALR, DTT oxidation, H2O2 HRP-luminol luminescence. inhibition, % (no concentration beside the values). 3.8% of 290,000 active. AID 485317;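 active = mean replicate inhibition above about 79%, with every replicate also reaching it, limit read from the data; inconclusive = only one of the two criteria met; inactive = mean below limit and not every replicate reaching it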
Target sequence (P55789 whole entry, looked up): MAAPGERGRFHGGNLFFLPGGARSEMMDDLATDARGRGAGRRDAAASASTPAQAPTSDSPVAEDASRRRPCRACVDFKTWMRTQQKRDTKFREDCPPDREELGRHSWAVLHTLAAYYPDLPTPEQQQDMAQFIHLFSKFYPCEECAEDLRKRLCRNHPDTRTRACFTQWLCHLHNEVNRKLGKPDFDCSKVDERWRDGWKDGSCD
Cardio protect: myocardial damage modulation in H9c2 cells | AID 588492 | protection from H2O2 cell death, % at 20 µM | 0.63% of 360,000 active | H9c2 cardiomyocytes, H2O2 injury protection, ATPLite, 2 h;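 active = compounds giving at least 50% protection of heart cells from peroxide-induced death in the single-dose screen, raw or plate-pattern-corrected value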;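 note: 0% = DMSO wells with peroxide and 100% = DMSO wells without peroxide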
* marks the source's active call; other numbers are inactive results; ? = inconclusive; . = no result shown.

SMILES | PfG6PD inh | PHOSPHO1 inh | PfM18AAP inh | ALR H2O2 inh | Cardio protect
Cc1cc(N)n2nc(C)c(-c3ccc(Cl)cc3)c2n1 | 15.7 | 16.8 | 7.7 | . | -10.4
O=C(CCc1ccccc1)Nc1ccc(S(=O)(=O)N2CCOCC2)cc1 | -0.9 | 32.1 | -15.2 | -19.9 | -2.2
C/C(=N\NC(=O)c1nnn(-c2nonc2N)c1CN(C)c1ccccc1)c1ccccc1O | 19.0 | 27.9 | -0.7 | -4.1 | 56.7*
CC1CCCN(CCOc2ccc3ccccc3c2Br)C1 (configuration not stated) | 16.6 | 32.2 | 3.5 | -10.7 | 8.0
CCOC(=O)c1sc2nc(C3CC3)cc(-c3ccc(OC)cc3)c2c1N | -10.9 | 73.8* | -3.5 | 0.2 | -11.0
O=C(CCN1C(=O)C2CC=CCC2C1=O)Nc1nc(-c2ccc(F)c(F)c2)cs1 (configuration not stated) | -2.9 | . | . | 1.2 | -12.1
CCNc1ccc(S(=O)(=O)N(C)C)cc1NCC(=O)Nc1ccccc1F | 7.5 | -11.7 | 21.8 | 98.8* | -0.1
CS(=O)(=O)N(Cc1ccc(Cl)cc1)c1ccc(C(=O)N2CCN(c3ccccc3)CC2)cc1 | 16.4 | 99.8* | 5.5 | -35.0 | 6.2
CC(=O)Nc1cccc(C(=O)/C=C/c2ccc(N(C)C)cc2)c1 | 34.4 | 7.1 | 3.6 | 99.1* | -3.0
COc1ccc(C(C)(NC(C)=O)c2nc(/C=C/c3ccccc3)cs2)cc1 (configuration not stated) | . | . | . | . | -4.0
OC[C@@H]1CN(Cc2ccc(-c3ccccc3)cc2)C[C@H](n2cnc3c(N4CCOCC4)ncnc32)O1 | . | . | . | . | -9.9
O=C(O)c1cnc(-c2ccccc2)nc1Sc1ccccc1Cl | -17.9 | 8.1 | -6.9 | 98.2* | -5.8
CC(=O)Nc1ccc(SCC(=O)Nc2cc(C(C)(C)C)nn2-c2ccccc2)cc1 | 9.9 | -3.9 | -2.9 | 89.4* | 3.8
CCCCNC(=O)c1ccc(NC(=O)CC2SC(N3CCCC3)=NC2=O)cc1 (configuration not stated) | -12.2 | . | . | -3.6 | 2.1
CCN(CC(=O)Nc1ccc(S(=O)(=O)N2CCCC2)cc1)CC(=O)Nc1ccccc1C(F)(F)F | 14.4 | . | . | -2.3 | -5.7
CC(C)NC(=O)C1(C)CCN1C/C=C/c1ccccc1 (configuration not stated) | . | . | . | . | 2.7
CC1CCCCN1CCCNC(=O)c1ccc2nc(N3CCCCC3)sc2c1 (configuration not stated) | 11.2 | 25.4 | 4.5 | -0.9 | 0.9
CC(=O)N1CC2([N+](=O)[O-])CN(C(C)=O)CC([N+](=O)[O-])(C1)C2(C)C | -2.3 | 42.1 | -7.5 | 15.4 | 0.9
CCOC(=O)C1=C(C)NC(C)=C(C(=O)OCC)C1C(=O)OCC(=O)NC1CCCCC1 | 0.9 | . | . | -2.7 | 83.3*
COc1ccc(CC(=O)Oc2ccc(F)cc2)cc1 | 11.8 | 31.6 | -8.9 | -15.8 | -2.8
N#Cc1nc(-c2cccc3ccccc23)oc1NCCN1CCOCC1 | -1.6 | 15.2 | -8.2 | 69.6 | -7.9
CCN(CC(=O)Nc1cc(Cl)ccc1C)C(=O)C1COc2ccccc2O1 (configuration not stated) | 10.9 | . | . | . | 2.3
CN(C)c1ccc(CNc2ccc3c(c2)ncn3C(C)(C)C)cc1 | 18.4 | 4.7 | 10.6 | 93.1* | -2.3
CC(=O)N1C[C@@H](CO)[C@@H](N(C)C(=O)C(C)(C)C)C[C@H]1c1ccccc1 | . | . | . | . | 3.5
O=c1c2cc(O)c(O)cc2oc2cc(O)c(C3OC(CO)C(O)C(O)C3O)c(O)c12 (configuration not stated) | 1.9 | . | . | 99.3* | -1.2
SMILES | PfG6PD inh | PHOSPHO1 inh | PfM18AAP inh | ALR H2O2 inh | Cardio protect
Cc1cc(C(=O)NNC(=O)c2ccc(F)cc2)c(C)s1 | -7.1 | . | . | -0.9 | -2.1
C/C(CC(=O)Nc1ccc(N(C)C)cc1)=N\NC(=O)c1ccc([N+](=O)[O-])cc1Cl | -4.2 | -11.4 | 13.4 | 99.6* | 11.2
Cc1ccc(S(=O)(=O)NC(CC(C)C)C(=O)Oc2ccc3c4c(c(=O)oc3c2)CCC4)cc1 (configuration not stated) | 26.1 | 60.5* | -3.0 | . | 23.5
Cc1cccc(N(CC(=O)NC2CCCCC2)C(=O)CCCC(=O)Nc2ccccn2)c1C | 1.6 | 36.0 | -7.3 | -0.2 | -6.3
CC(C)COc1cccc(-c2cc(C(=O)Nc3ccon3)c3ccccc3n2)c1 | 11.9 | 4.1 | 3.5 | . | 4.3
Cc1cc(Cl)c2oc(C(=O)N(C)CCc3cnn(C)c3)c(C)c2c1 | 4.6 | 18.5 | -3.2 | 2.4 | 1.2
O=C(N/N=C/c1coc2ccc(Cl)cc2c1=O)c1ccc(O)cc1 | -10.2 | 26.3 | 5.6 | 97.9* | 5.3
CC(C)c1ccc(NC2CCCN(C(=O)CCc3cn[nH]c3)C2)cc1 (configuration not stated) | 3.1 | 37.0 | 6.2 | 98.3* | 3.2
C/C(=N\OCC(=O)N/N=C/c1ccc(C)cc1O)c1cccs1 | -23.6 | 44.8 | 4.3 | 9.1 | 63.8*
C=CCn1c(-c2cccn(Cc3ccc(Cl)cc3Cl)c2=O)n[nH]c1=S | 29.9 | 32.5 | 7.1 | . | -2.6
Cc1noc(C)c1CSc1nnc(-c2ccccc2)n1N | 50.8 | 97.4* | -16.1 | 7.1 | 10.0
COc1cccc(/C=N/NC(=O)CSc2ccccc2C)c1O | -9.8 | 20.9 | 7.2 | . | 53.1*
COCCCNC(=O)c1cc2cc(Br)ccc2oc1=O | -14.5 | -11.4 | 4.3 | -1.3 | -5.7
CCN(CC(=O)Nc1ccc(NC(C)=O)cc1)C(=O)CCCSc1nc2ccccc2[nH]1 | 2.2 | . | . | -7.1 | 0.9
O=C(NNC(=O)C1CC=CCC1)c1ccccc1O (configuration not stated) | -36.1 | 24.7 | 9.7 | -1.7 | 3.0
c1ccc2c(c1)OCC(c1nn3c(Cn4nnc5ccccc54)nnc3s1)O2 (configuration not stated) | 47.7 | 62.4* | 3.0 | -4.4 | -8.0
O=C(CCN1C(=O)/C(=C/c2ccco2)SC1=S)Nc1ccc(C(=O)O)c(O)c1 | 15.1 | 33.0 | 28.4* | . | -5.4
CC1(C)Cc2c(cnn2-c2cccc(F)c2)C(NC(=O)Cn2cccn2)C1 (configuration not stated) | -12.4 | 36.0 | 2.1 | -10.1 | -5.3
Cc1ccc(CN2CCN(c3cccc4[nH]ccc34)CC2)cc1 | 7.9 | . | -0.2 | 99.0* | -1.5
C[C@H](NC(=O)c1nc[nH]c1C(=O)NCC(=O)OCc1ccccc1)C(=O)OCc1ccccc1 | 12.2 | 26.5 | -3.2 | -4.7 | 76.9*
CN(c1ccc(C(=O)N2CCCCC2)cc1)S(C)(=O)=O | 0.1 | -28.3 | 1.0 | -2.7 | 0.0
C=CCn1c(N)cc(=O)nc1SCC(=O)Nc1ccc(C)cc1 | -3.7 | -11.6 | -11.8 | 98.6* | -16.1
O=C(CCN1CCN(c2ccccc2F)CC1)Nc1ccccc1F | 8.8 | -22.6 | -1.8 | 1.7 | -4.9
Fc1ccc(Br)cc1C1C=C(c2ccc(Br)s2)Nc2ncnn21 (configuration not stated) | -20.3 | 3.5 | 39.2* | 88.4* | -7.7
Cc1cc(C(=O)N/N=C/c2ccc3c(c2)OCO3)c(C)o1 | -10.3 | 16.8 | -10.4 | 94.6* | -15.5
COc1ccc(OCC(CO)N2CCN(c3ccccc3)CC2)cc1 (configuration not stated) | 7.3 | . | . | . | 2.1
CCCN(C(=O)c1cc(Cl)nc2ccccc12)c1c(N)n(Cc2ccccc2)c(=O)[nH]c1=O | -3.6 | . | . | -16.8 | -0.3
COC(OC)C1(CCc2ccccc2)NC(=O)NC1=O (configuration not stated) | 1.5 | . | . | . | 0.9
CC(C)=NNc1cc([N+](=O)[O-])cc2c1C(=O)N(C)S2=O (configuration not stated) | 21.6 | -81.8 | 29.8* | -15.4 | 1.2
